# Sampled rows, rich in hits. Any-hit rate of the full collection: about 3.3%.
# HEK293 cAMP ctrl = parental HEK293 cAMP activation (counter-screen); AID 938; Potency, µM (series often up to 57.1 µM), usual class: activators; actives 2.5% (n = 73,000); parental HEK293 CNG cAMP sensor, membrane potential fluorescence; note: nearly all actives have a fitted effect of over 55% in size
#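 Counterscreen for endogenous-receptor signalling: CNG-channel HEK 293 cells report cAMP rise by membrane depolarization. After 60 min dye equilibration with 100 uM RO 20-1724, compounds incubated 30 min before bottom-read fluorescence at 590 nm.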
# YjeE inh = YjeE (TsaE) inhibition, E. coli | P0AF67 | purified YjeE enzyme, qHTS inhibition assay | Potency, µM | actives 0.05% (n = 71,000) | AID 605
#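 Fluorescence polarization of a BODIPY Texas Red–ADP probe (2 uM) bound to purified YjeE (10 uM) was read after 15 min room-temperature incubation with compounds. Loss of polarization marks inhibitors; ADP serves as titrated control.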
# BRCT PPI green = BRCA1 BRCT-phosphoprotein interaction inhibition. P38398. BRCA1 BRCT-phosphopeptide binding, green fluorescence polarization. Potency, µM (series often up to 76.9 µM), actives largely listed as inhibitors. actives 0.05% (n = 75,000). AID 875
#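 Fluorescence polarization: His-tagged BRCT (~35 kDa BRCA1 C-terminus, 250 nM) bound to 100 nM fluorescein-labeled phosphorylated 10-aa BACH1 peptide, pH 7.3 phosphate buffer with DTT and Tween 20. Compounds incubated 12 min at room temperature; inhibition read as lowered polarization.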
# Hsp90 Hop PPI = changes Hsp90-Hop TPR2A binding signal, up or down | Potency, µM (doses to about 57 µM) | AlphaScreen TPR2A-His6 binding biotin-Hsp90 C-terminal peptide | actives 0.44% (n = 71,000); active = well fitted curve in either direction with a large enough effect; inconclusive = small, poorly fitted or top-dose-only effect, or another doubt
# BRCT inh red = BRCT-phosphoprotein interaction inhibition (red fluorophore); P38398; BRCT-phosphopeptide binding, red fluorescence polarization; Potency, µM (highest dose often 76.9 µM), usual class: inhibitors; actives 0.03% (n = 75,000); AID 892
#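 Fluorescence polarization: 100 nM His-tagged BRCA1 BRCT with 100 nM TAMRA-labelled phospho-BACH1 decapeptide, phosphate buffer pH 7.3 with 150 mM NaCl, DTT, 0.01% Tween 20; 12 min RT. Binding inhibition seen as FP decrease.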
# TSHR agonist = activates the human thyroid stimulating hormone receptor. P16473. HEK293-CNG-TSHR cells (CNG channel as cAMP sensor), membrane potential dye, cAMP. Potency, µM (highest dose often 57.1 µM), most hits filed as activators. actives 0.48% (n = 73,000); active = well fitted activation curve with a large enough effect in the main read-out, with a control signal flat, not every such curve was filed as active; inconclusive = small, poorly fitted or top-dose-only effect, or a change in a side signal; inactive = no such curve, though single readings can be large or run the other way; reference of the percent scale not stated here;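 note: the control signal comes from parental cells without the receptor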
#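 HEK 293 cells stably expressing TSHR and a modified CNG channel, with CNG-only parental cells as counterscreen, were preloaded 60 min at room temperature with membrane potential dye containing 100 uM RO 20-1724. Compound exposure was 30 min, and depolarization was read as fluorescence at 590 nm.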
# parental cAMP = counter-screen for TSH receptor agonists: cAMP in parental HEK293 cells | shares compounds with TSHR agonist | parental HEK293 CNG biosensor, cAMP membrane potential fluorescence | activity change, negative = inhibition, % at 32.9 µM | 150 tested, under 10 active
# A number is an active result; i = inactive; ? = inconclusive; nt = not tested or not shown. Unless noted, calls come from the whole dose curve; as a rule, active = well fitted curve in the direction sought with a large enough effect; inconclusive = small, poorly fitted or top-dose-only effect, or another doubt; inactive = no such curve, though single readings can be large; an effect the other way counts as inactive or inconclusive.
SMILES,HEK293 cAMP ctrl,YjeE inh,BRCT PPI green,Hsp90 Hop PPI,BRCT inh red,TSHR agonist,parental cAMP
Cc1cc(-n2c(C)cc(C(=O)CSc3nnnn3-c3ccc(Cl)cc3)c2C)no1,i,i,i,i,i,nt,i
CSCCC(NC(=O)c1ccccc1)C(=O)NC1CCCC1 (configuration not stated),i,i,i,i,i,i,nt
CCc1cc(C(=O)OC)c(NC(=O)CC2NCCNC2=O)s1 (configuration not stated),i,i,i,i,i,i,nt
CC(c1ccco1)N(C(=O)c1ccc(Cl)s1)c1ccccn1 (configuration not stated),?,i,i,i,i,?,i
CC1CCN(S(=O)(=O)c2cccc(C(=O)Nc3ccccn3)c2)CC1,i,i,i,i,i,25µM,i

# Assay outcomes (PubChem BioAssay)
